The record followed here is PubChem BioAssay AID1492 (National Center for Advancing Translational Sciences (NCATS), 2009).

For this assay, the target named is Muscarinic acetylcholine receptor M1 (Rattus norvegicus) (UniProt P08482). Nature of the assay: Counterscreen Concentration-Response Assay for Antagonists of the Neuropeptide S Receptor: Muscarinic Receptor Calcium Signal Transduction. The essentials:
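CHO cells stably expressing M1 receptor, calcium-dye loaded, pre-exposed to compound, then stimulated with carbachol (60 nM in stimulation reagent). Peak FDSS kinetic fluorescence over 180 s; AC50 from Hill fit.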

Records with an inconclusive call do not appear. Where a call stands in place of a potency, no number is given. The source made the active and inactive calls. Calls follow the shape of the dose curve; as a rule, active = well fitted inhibition curve with a large enough effect; inconclusive = small, poorly fitted or top-dose-only effect; inactive = flat fitted curve, though single readings scatter.

Turning to `O=[N+]([O-])c1cc2c(cc1/C=N/n1c(-c3ccccc3)n[nH]c1=S)OCO2`, the Potency entry was “inactive”.
On to `Cc1cccnc1NC(=O)c1c(O)c2cccc3c2n(c1=O)CCC3`, for which the Potency result was “inactive”.
As for `Cc1ccc2nc3ccc(N4CCCCCCC4)nn3c(=O)c2c1`, the entry is “inactive”; as for `O=C(N1CCOCC1)C1(c2ccc(Cl)cc2)CCCC1`, “inactive”.
In the case of `COc1ccc(C2c3c(ncn(CCN4CCOCC4)c3=N)Oc3ccc4ccccc4c32)cc1OC` (configuration not stated), the Potency result is “inactive”.
Consider `CCc1ccc2oc(-c3cc(N)cc(C)c3O)nc2c1`, for which the Potency entry is “inactive”.
As for `Cc1ccc(Cn2cc(SCC(=O)Nc3nccs3)c3ccccc32)cc1`, the entry is “inactive”.
As for `CCOc1ccc(N2C(=O)CC(NCCc3ccncc3)C2=O)cc1` (configuration not stated), the entry is “inactive”; as for `N#CC(C#N)=c1ccc2c(c1)NC1(CCCCC1)N=2`, “inactive”.
As for `O=C(/C=C/c1ccco1)NC(=S)Nc1cccc(-c2nc3ccccc3o2)c1`, the entry is “inactive”.
Consider `CCC(C)n1c(=O)c(C(=O)Nc2ccccc2S(N)(=O)=O)c(O)c2ccccc21` (configuration not stated), for which the Potency entry was “inactive”.
As for `O=C(O)CCCCCNc1nc(=S)[nH]c2ccccc12`, the entry is “inactive”; as for `O=C(Nc1nccs1)C1CCCN1S(=O)(=O)c1ccc(Cl)cc1` (configuration not stated), “inactive”; as for `CC(=O)n1nc2nc(C)cc(C)c2c1N`, “inactive”.
As for `CCC(C)(C)NC(=O)Cc1ccc(C)cc1`, the entry is “inactive”; as for `O=C1CC(NCc2ccncc2)C(=O)N1c1ccccc1` (configuration not stated), “inactive”.
As to `COCCCn1c(SCc2cc(=O)[nH]c3ccccc23)nnc1-c1ccco1`, the Potency entry is “inactive”.
As for `c1ccc(N2CCN(Cc3ccnc4ccccc34)CC2)cc1`, the entry is “inactive”; as for `O=c1cc(-c2c(F)c(F)c(F)c(F)c2F)oc2c(F)c(F)c(F)c(F)c12`, 5.01 µM (active).
As to `O=C(CSC1=NCCS1)Nc1ccnc2ccccc12`, the Potency entry is “inactive”.
As for `CC1CCCCN1S(=O)(=O)c1ccc(C(=O)Nc2sccc2C(N)=O)cc1` (configuration not stated), the entry is “inactive”; as for `Cc1ccc(/C=C2\SC(=S)N(CC(=O)Nc3ncc(Cc4ccccc4Cl)s3)C2=O)cc1`, “inactive”; as for `CC1CCCc2sc3nc(N4CCN(CCO)CC4)n4ncnc4c3c21` (configuration not stated), “inactive”.
As for `O=c1cc(CNCCCO)c2ccccc2[nH]1`, the entry is “inactive”.
As for `O=C(CSc1n[nH]c(-c2cccnc2)n1)Nc1ccnc2ccccc12`, the entry is “inactive”; as for `Nn1c(COc2ccccc2)nnc1SCc1cc(=O)[nH]c2ccccc12`, “inactive”; as for `COc1ccc(/C=C2\CCCC3C2=NN(C(=O)c2ccco2)C3c2ccc(OC)c(OC)c2)cc1OC` (configuration not stated), “inactive”.
